Measurements as given in the supplement of paper PMC6555819.

How the values were obtained:
Assay in all cases: PBM binding z-score (relative to random genomic background probes); higher = stronger binding; sequences stand for … in GC…GCGATTGACAGCGTAGAATGAAGG
[1] = tested on: RARb homodimer (NR concentration 270 nM)
Outline: (§1)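 Random background probes are the reference for binding z-scores. These scores derive from regression-normalized fluorescence on custom Agilent 4×180K protein-binding microarrays incubated 1 h with ligand-free nuclear receptor dimers. Binding was detected with antibodies against each partner (one per run).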

[2] = tested on: RARg:RXRa (NR concentration 270 nM, RXRa partner concentration 90 nM)
Outline: as §1

[3] = tested on: RARg homodimer (NR concentration 270 nM)
Outline: as §1

[4] = tested on: RXRa DBDmut IVT, anti-RXR (DBD mutation: RXRa K156A/R161A, NR concentration 90 nM)
Outline: as §1

[5] = tested on: RXRa homodimer (NR concentration 180 nM)
Outline: as §1

[6] = tested on: THRa:RXRa (NR concentration 90 nM, RXRa partner concentration 90 nM)
Outline: as §1

[7] = tested on: THRa homodimer (NR concentration 90 nM)
Outline: as §1

[8] = tested on: VDR homodimer (NR concentration 270 nM)
Outline: as §1

Sequence | PBM binding z-score [1] | PBM binding z-score [2] | PBM binding z-score [3] | PBM binding z-score [4] | PBM binding z-score [5] | PBM binding z-score [6] | PBM binding z-score [7] | PBM binding z-score [8]
TTACCAAGGTGAAAGGTCGTTGATGCACGCCTTG | 2.52 | 4.17 | 2.31 | 0.684 | 5.67 | 3.23 | 0.838 | 1.67
AGTCAAAGTTCATCTAGGTAAGGTAAGATATGCT | 4.03 | 5.32 | 5.79 | 4.64 | 4.38 | 3.19 | 0.886 | 4.84
TCATTTAGGTAAAAGGTGAAAGTCGGTGTGGTAA | 1.9 | 1.81 | 1.04 | 1.68 | 2.47 | 2.14 | 0.844 | 0.375
TCGAGTAGGTTAGGGGCATTCCGAATGGCGTCGA | 0.646 | 0.44 | -0.221 | 0.278 | 0.54 | 0.556 | -0.0824 | 0.859
ACTAGCACGCCAAGTTTGGGTCACTCAAACAAAG | 1.5 | 0.693 | 0.804 | -0.276 | 0.756 | 2.02 | 0.988 | -0.0889
CCTACTGGGCCAATGGTCATTGATTCCAATGCTC | 0.0691 | -0.0352 | 0.182 | -0.608 | -0.164 | -0.527 | -0.561 | -0.711
GCGACTGGGGCATCAGCAGGTTACCATCACTTAA | 0.92 | 0.879 | 0.45 | -0.0239 | 0.259 | 0.783 | 0.0403 | -0.183
TCTTGTAGTTCAGCAGGTTAAGAAAGCTGGCCAA | 1.53 | 1.8 | 1.25 | 1.53 | 1.12 | 0.683 | 0.0556 | 0.942
